# Measurements as given in PubChem BioAssay (Tox21).
# Inconclusive results are not listed. Where a call stands in place of a potency, no number is given. Active and inactive are the calls of the source. Unless noted, calls follow the shape of the dose curve; as a rule, active = well fitted curve in the direction sought with a large enough effect in the repeat runs; inconclusive = weak or mixed curves; inactive = no such curve, though single readings can be large; an effect the other way counts as inactive or inconclusive.
# How the values were obtained:
# [1] = qHTS assay to identify small molecule antagonists of the glucocorticoid receptor (GR) signaling pathway - cell viability counter screen (AID 720693); also: nearly all actives have a fitted effect of over 55% in size
# [2] = qHTS assay for identifying genotoxic compounds that show differential cytotoxicity against isogenic chicken DT40 cell lines with known DNA damage response pathways - wild type cell line (AID 743012); also: nearly all actives have a fitted effect of over 60% in size; also: potency is read from the fitted curve at half-maximal effect
# Procedure, shortened: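 CellTiter-Glo luminescence readout of viability in wild type DT40 cells after 40 h compound exposure at 37 C/5% CO2; 300 cells/well; reagent incubated 30 min at room temperature before reading.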
# [3] = qHTS assay for identifying genotoxic compounds that show differential cytotoxicity against isogenic chicken DT40 cell lines with known DNA damage response pathways - Rev3 mutant cell line (AID 743014); also: nearly all actives have a fitted effect of over 55% in size; also: potency is read from the fitted curve at half-maximal effect
# [4] = qHTS assay for identifying genotoxic compounds that show differential cytotoxicity against isogenic chicken DT40 cell lines with known DNA damage response pathways - Rad54/Ku70 mutant cell line (AID 743015); also: nearly all actives have a fitted effect of over 60% in size; also: potency is read from the fitted curve at half-maximal effect
# [5] = qHTS assay to identify small molecule antagonists of the androgen receptor (AR) signaling pathway - cell viability counter screen (AID 743033; also: nearly all actives have a fitted effect of over 45% in size)
# [6] = qHTS assay to identify small molecule antagonists of the androgen receptor (AR) signaling pathway using the MDA cell line - cell viability counter screen (AID 743041; also: nearly all actives have a fitted effect of over 45% in size)
# Procedure, shortened: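 Cytotoxicity counter screen: MDA-kb2 AR-luc cells, compound + R1881, 16 h, 37C, 0% CO2; CellTiter-Fluor added at 15.5 h, fluorescence read after 30 min.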
# [7] = qHTS assay to identify small molecule antagonists of the thyroid receptor (TR) signaling pathway (AID 743065); also: series mostly up to about 70 µM; nearly all actives have a fitted effect of over 55% in size
# Procedure, shortened: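 GH3.TRE-Luc rat pituitary cells (two TREs driving luciferase) were dosed with compound, then stimulated with 1 nM T3 (final) for 23.5 h at 37 C. ONE-Glo luminescence was the read-out, with CellTiter-Fluor fluorescence as the cytotoxicity counter-screen.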
# [8] = system: thyroid hormone receptor (rat, GH3 cells); experiment: qHTS assay to identify small molecule agonists of the thyroid receptor (TR) signaling pathway (AID 743066; calls by dose curve)
# [9] = target: Estrogen receptor (Homo sapiens) (UniProt P03372); experiment: qHTS assay to identify small molecule antagonists of the estrogen receptor alpha (ER-alpha) signaling pathway (AID 743069; active = well fitted curve in the direction sought with a large enough effect in the signal ratio in the repeat runs, not every such curve was filed as active; the % refers to the signal ratio)
# Sequence of Estrogen receptor (Homo sapiens) (P03372 whole entry, looked up): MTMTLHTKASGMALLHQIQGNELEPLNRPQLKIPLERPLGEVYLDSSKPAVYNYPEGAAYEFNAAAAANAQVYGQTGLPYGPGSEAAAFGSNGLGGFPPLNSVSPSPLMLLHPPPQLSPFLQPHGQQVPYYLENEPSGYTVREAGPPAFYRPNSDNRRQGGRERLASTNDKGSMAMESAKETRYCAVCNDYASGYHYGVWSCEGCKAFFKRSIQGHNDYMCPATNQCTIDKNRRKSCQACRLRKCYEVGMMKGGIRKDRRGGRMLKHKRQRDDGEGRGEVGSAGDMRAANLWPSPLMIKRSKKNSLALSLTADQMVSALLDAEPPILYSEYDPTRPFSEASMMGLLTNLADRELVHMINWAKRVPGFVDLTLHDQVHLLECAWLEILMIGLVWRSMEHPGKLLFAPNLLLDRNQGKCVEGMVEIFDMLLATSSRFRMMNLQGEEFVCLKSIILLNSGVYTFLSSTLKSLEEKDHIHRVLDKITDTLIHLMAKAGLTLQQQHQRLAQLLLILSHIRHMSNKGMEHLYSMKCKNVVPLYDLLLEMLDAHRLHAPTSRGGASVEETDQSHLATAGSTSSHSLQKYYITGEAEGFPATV
# Procedure, shortened: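 Beta-lactamase FRET fluorescence is read after 2 hr at room temperature with LiveBLAzer B/G substrate. Before that, ER-alpha-bla HEK293 cells sit 4 hr after plating, then receive compound plus 17beta-estradiol and incubate 18 hr at 37C.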
# [10] = qHTS assay to identify small molecule antagonists of the estrogen receptor alpha (ER-alpha) signaling pathway - cell viability counter screen (AID 743074; calls by dose curve;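 also: HEK293 cells carrying ER-alpha-UAS-bla reporter stimulated with 17beta-estradiol; nearly all actives have a fitted effect of over 45% in size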)
# [11] = target: Estrogen receptor (Homo sapiens) (UniProt P03372); experiment: qHTS assay to identify small molecule agonists of the estrogen receptor alpha (ER-alpha) signaling pathway (AID 743075; calls by dose curve;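 also: HEK293 GripTite cells with ER-alpha and UAS-driven beta-lactamase reporter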)
# [12] = target: Estrogen receptor (Homo sapiens) (UniProt P03372); experiment: qHTS assay to identify small molecule agonists of the estrogen receptor alpha (ER-alpha) signaling pathway using the BG1 cell line (AID 743079); also: nearly all actives have a fitted effect of over 20% in size; also: potency is read from the fitted curve at half-maximal effect
# [13] = qHTS assay to identify small molecule antagonists of the estrogen receptor alpha (ER-alpha) signaling pathway using the BG1 cell line (AID 743080; calls by dose curve; also: series mostly up to about 70 µM; nearly all actives have a fitted effect of over 25% in size)
# Procedure, shortened: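 Antagonist mode: compounds in DMSO were pinned onto BG1-Luc-4E2 cells alongside 17beta-estradiol agonist, incubated 21.5 h, and ERE-driven luciferase measured with ONE-Glo. Cytotoxicity was multiplexed using CellTiter-Fluor fluorescence.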
# [14] = qHTS assay to identify small molecule antagonists of the estrogen receptor alpha (ER-alpha) signaling pathway using the BG1 cell line - cell viability counter screen (AID 743081);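 also: compound given together with 17beta-estradiol as the ER stimulus; series mostly up to about 70 µM; nearly all actives have a fitted effect of over 45% in size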
# Aromatase (Homo sapiens) = Aromatase (Homo sapiens) (UniProt P11511); experiment: qHTS assay to identify aromatase inhibitors (AID 743083); also: series mostly up to about 70 µM; nearly all actives have a fitted effect of over 55% in size
# Sequence of Aromatase (Homo sapiens) (P11511 whole entry, looked up): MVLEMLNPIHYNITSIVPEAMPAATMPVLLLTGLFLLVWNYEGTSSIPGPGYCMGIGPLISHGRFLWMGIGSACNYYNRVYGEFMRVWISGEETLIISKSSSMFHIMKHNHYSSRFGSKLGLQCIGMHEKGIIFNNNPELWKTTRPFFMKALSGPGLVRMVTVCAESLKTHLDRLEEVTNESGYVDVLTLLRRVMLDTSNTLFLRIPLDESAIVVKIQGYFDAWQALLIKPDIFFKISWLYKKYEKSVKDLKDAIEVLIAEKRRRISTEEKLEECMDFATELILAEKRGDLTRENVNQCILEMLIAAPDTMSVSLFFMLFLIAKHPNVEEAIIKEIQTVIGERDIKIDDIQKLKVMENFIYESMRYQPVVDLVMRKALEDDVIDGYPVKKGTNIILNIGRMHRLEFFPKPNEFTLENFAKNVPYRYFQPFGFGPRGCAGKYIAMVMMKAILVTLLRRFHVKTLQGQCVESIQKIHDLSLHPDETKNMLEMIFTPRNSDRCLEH
# [15] = qHTS assay to identify aromatase inhibitors - cell viability counter screen (AID 743084)
# [16] = qHTS assay to identify small molecule antagonists of the thyroid receptor (TR) signaling pathway - cell viability counter screen (AID 743064); also: nearly all actives have a fitted effect of over 50% in size
# Procedure, shortened: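 Viability of T3-stimulated (1 nM final) GH3.TRE-Luc cells is measured by CellTiter-Fluor fluorescence after 23.5 h compound exposure at 37 °C plus 30 min reagent incubation.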
SMILES,outcome [1],Potency [2],Potency [3],Potency [4],outcome [5],Potency [6],Potency [7],outcome [8],Potency [9],Potency [10],outcome [11],Potency [12],outcome [13],Potency [14],Potency (Aromatase (Homo sapiens)),Potency [15],Potency [16]
O=C1CCCCC1C1CCCCC1 (stereo not drawn),inactive,inactive,inactive,inactive,inactive,inactive,inactive,inactive,inactive,inactive,inactive,inactive,inactive,inactive,inactive,inactive,
Nc1ccc(Oc2ccc(N)c(N)c2)cc1,inactive,15.4 µM (active),7.7 µM (active),13.7 µM (active),inactive,,,inactive,,inactive,inactive,,,inactive,,inactive,
C[C@@H]1CN(c2c(F)c(N)c3c(=O)c(C(=O)O)cn(C4CC4)c3c2F)C[C@H](C)N1,inactive,inactive,inactive,inactive,inactive,inactive,,,inactive,inactive,inactive,inactive,inactive,inactive,inactive,inactive,inactive
O=c1oc2c(O)c(O)cc3c(=O)oc4c(O)c(O)cc1c4c23,inactive,inactive,inactive,inactive,inactive,inactive,,inactive,inactive,inactive,inactive,inactive,inactive,inactive,inactive,inactive,inactive
CNCCC(Oc1ccccc1OC)c1ccccc1 (stereo not drawn),inactive,26.6 µM (active),inactive,inactive,inactive,inactive,,inactive,inactive,inactive,inactive,inactive,inactive,inactive,inactive,inactive,
O=C(O)C(=O)Cc1c[nH]c2ccccc12,inactive,inactive,inactive,inactive,inactive,inactive,,,inactive,inactive,inactive,inactive,,inactive,inactive,inactive,inactive
O=C(O)c1cccc(Cl)c1Cl,inactive,inactive,inactive,inactive,inactive,inactive,,,inactive,inactive,inactive,inactive,inactive,inactive,inactive,inactive,inactive
OCc1ccccc1O,inactive,inactive,inactive,inactive,,inactive,inactive,inactive,,inactive,,,,inactive,inactive,inactive,inactive
CC(=O)N(CC(O)CN(C(C)=O)c1c(I)c(C(=O)NCC(O)CO)c(I)c(C(=O)NCC(O)CO)c1I)c1c(I)c(C(=O)NCC(O)CO)c(I)c(C(=O)NCC(O)CO)c1I (stereo not drawn),inactive,inactive,inactive,inactive,,inactive,inactive,inactive,inactive,inactive,inactive,inactive,inactive,inactive,inactive,inactive,
COc1ccc2nc(NC(=O)Nc3ccccc3)sc2c1,inactive,18.8 µM (active),26.6 µM (active),16.8 µM (active),inactive,inactive,,inactive,,inactive,,,,inactive,inactive,inactive,inactive
CCCCCCOc1ccc(N)cc1,inactive,61.1 µM (active),43.3 µM (active),54.5 µM (active),inactive,inactive,,inactive,,,inactive,9.69 µM (active),,inactive,,,inactive
C1CSCCS1,inactive,inactive,inactive,inactive,inactive,inactive,inactive,inactive,,inactive,,,,inactive,inactive,inactive,
CCCCN1C[C@H](O)[C@@H](O)[C@H](O)[C@H]1CO,inactive,inactive,inactive,inactive,inactive,inactive,inactive,inactive,inactive,inactive,inactive,inactive,inactive,,inactive,inactive,
